Experimental data: the supplement of paper PMC10849652
Of roughly 7,900 targets only a part is listed; those with a hit were picked by preference. About 0.6% of all pairs of compound and target were hits. Values without a mark were called inactive.

How the values were obtained:
Assay in all cases: log2 fold change, soluble protein after heating vs DMSO (PISA); higher = thermal stabilisation; K562 cells, 10 uM, 30 min; active = over 0.2 and 3.5 SD of the protein, either way, in both replicates (recomputed)
[1] = compound: CS(=O)(=O)c1ccc(-c2cnc(N)c(C(=O)Nc3ccccc3)n2)cc1
Procedure, shortened: (§1)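 K562 cells (2×10^6 cells/mL) were treated with 10 μM compound for 30 min, and aliquots were heated for 3 min over 48°C-58°C. Pooled aliquots were extracted in PBS with 0.5% NP-40 at 4°C, and the supernatant after 21,000xg for 90 min was measured by TMTpro 16plex LC-MS/MS with channel sums equalised. Reported thermal stability, relative to control samples and from duplicates, is a log2 fold change.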

[2] = compound: C[C@@H](Oc1cc(-c2cnn(C3CCNCC3)c2)cnc1N)c1c(Cl)ccc(F)c1Cl [crizotinib]
Procedure, shortened: as §1

[3] = compound: C[C@@H]1COCCN1C2=NC(=NC(=C2)C3(CC3)S(=O)(=O)C)C4=C5C=CNC5=CC=C4
Procedure, shortened: as §1

[4] = compound: C[C@H](C1=CC=C(C=C1)C(=O)NC2=C3C=CNC3=NC=C2)N
Procedure, shortened: as §1

[5] = compound: C[C@H](Nc1ncnc2nc[nH]c12)c1cc2cccc(Cl)c2c(=O)n1-c1ccccc1 [duvelisib]
Procedure, shortened: as §1

[6] = compound: Cc1cc(Nc2cc(CN3CCOCC3)c3nc(C)c(Cc4ccc(Cl)cc4F)n3n2)n[nH]1 [gandotinib]
Procedure, shortened: as §1

[7] = compound: Cc1cc(Nc2cc(N3CCN(C)CC3)nc(Sc3ccc(NC(=O)C4CC4)cc3)n2)n[nH]1 [tozasertib]
Procedure, shortened: as §1

[8] = compound: Cc1cc(SCc2sc(-c3ccc(C(F)(F)F)cc3)nc2C)ccc1OCC(=O)O
Procedure, shortened: as §1

[9] = compound: Cc1ccc(-n2nc(C(C)(C)C)cc2NC(=O)Nc2ccc(OCCN3CCOCC3)c3ccccc23)cc1 [doramapimod]
Procedure, shortened: as §1

[10] = compound: Cc1ccc(C(=O)N(CCCN)[C@@H](c2nc3cc(Cl)ccc3c(=O)n2Cc2ccccc2)C(C)C)cc1 [ispinesib]
Procedure, shortened: as §1

Chain of UniProt Q9UJU6 (Q9UJU6 whole entry, looked up): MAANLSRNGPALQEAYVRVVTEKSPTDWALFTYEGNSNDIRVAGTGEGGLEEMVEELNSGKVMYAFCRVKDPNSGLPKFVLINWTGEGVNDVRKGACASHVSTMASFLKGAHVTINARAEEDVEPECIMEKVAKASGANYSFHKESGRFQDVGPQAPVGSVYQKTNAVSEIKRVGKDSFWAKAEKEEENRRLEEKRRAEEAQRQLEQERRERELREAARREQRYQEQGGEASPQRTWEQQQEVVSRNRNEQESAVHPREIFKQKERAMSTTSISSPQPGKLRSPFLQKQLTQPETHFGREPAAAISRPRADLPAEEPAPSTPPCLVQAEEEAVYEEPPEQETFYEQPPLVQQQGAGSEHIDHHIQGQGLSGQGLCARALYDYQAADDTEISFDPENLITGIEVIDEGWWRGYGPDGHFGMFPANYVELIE
Chain of UniProt P07711 (P07711 whole entry, looked up): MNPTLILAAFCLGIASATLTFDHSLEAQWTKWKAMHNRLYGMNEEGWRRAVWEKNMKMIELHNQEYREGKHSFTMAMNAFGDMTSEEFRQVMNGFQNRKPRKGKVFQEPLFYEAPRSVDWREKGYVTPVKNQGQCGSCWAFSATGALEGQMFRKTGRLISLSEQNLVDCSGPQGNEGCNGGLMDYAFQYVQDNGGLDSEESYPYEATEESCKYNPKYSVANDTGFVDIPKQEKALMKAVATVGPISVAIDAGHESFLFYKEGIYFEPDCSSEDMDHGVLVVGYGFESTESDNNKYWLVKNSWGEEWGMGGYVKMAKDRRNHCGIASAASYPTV
Chain of UniProt Q9H773 (Q9H773 whole entry, looked up): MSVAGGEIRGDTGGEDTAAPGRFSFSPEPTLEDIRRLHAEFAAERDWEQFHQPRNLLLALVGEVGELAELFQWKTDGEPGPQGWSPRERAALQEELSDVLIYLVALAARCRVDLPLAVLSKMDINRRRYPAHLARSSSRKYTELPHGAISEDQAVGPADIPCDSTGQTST
Chain of UniProt Q96KC8 (Q96KC8 whole entry, looked up): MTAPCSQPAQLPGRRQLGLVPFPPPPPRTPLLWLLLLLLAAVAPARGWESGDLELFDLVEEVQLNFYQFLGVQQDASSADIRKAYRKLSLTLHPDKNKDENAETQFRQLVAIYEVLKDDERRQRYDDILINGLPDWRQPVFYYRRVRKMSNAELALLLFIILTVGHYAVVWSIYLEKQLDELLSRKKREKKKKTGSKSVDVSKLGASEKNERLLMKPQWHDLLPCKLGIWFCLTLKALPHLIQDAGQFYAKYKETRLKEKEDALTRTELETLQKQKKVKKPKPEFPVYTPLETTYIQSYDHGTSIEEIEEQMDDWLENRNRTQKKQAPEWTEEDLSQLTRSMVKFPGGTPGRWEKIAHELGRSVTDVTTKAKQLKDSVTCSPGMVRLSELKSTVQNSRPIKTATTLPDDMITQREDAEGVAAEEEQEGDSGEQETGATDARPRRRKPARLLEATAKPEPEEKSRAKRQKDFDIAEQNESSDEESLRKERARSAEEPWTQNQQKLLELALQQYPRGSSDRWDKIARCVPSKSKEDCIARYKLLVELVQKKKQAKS
Chain of UniProt Q9NV06 (Q9NV06 whole entry, looked up): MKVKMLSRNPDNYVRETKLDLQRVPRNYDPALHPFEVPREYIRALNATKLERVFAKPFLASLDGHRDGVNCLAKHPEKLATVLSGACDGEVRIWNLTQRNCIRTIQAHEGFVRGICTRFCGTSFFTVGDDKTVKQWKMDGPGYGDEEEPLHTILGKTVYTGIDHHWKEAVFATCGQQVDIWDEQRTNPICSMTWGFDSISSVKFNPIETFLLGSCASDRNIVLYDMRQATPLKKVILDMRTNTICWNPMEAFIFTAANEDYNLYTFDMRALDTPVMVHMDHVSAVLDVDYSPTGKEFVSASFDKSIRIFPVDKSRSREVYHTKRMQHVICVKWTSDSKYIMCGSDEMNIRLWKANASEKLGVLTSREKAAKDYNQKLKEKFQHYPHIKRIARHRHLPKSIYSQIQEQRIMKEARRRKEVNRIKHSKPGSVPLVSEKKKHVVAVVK
Chain of UniProt Q5W0V3 (Q5W0V3 whole entry, looked up): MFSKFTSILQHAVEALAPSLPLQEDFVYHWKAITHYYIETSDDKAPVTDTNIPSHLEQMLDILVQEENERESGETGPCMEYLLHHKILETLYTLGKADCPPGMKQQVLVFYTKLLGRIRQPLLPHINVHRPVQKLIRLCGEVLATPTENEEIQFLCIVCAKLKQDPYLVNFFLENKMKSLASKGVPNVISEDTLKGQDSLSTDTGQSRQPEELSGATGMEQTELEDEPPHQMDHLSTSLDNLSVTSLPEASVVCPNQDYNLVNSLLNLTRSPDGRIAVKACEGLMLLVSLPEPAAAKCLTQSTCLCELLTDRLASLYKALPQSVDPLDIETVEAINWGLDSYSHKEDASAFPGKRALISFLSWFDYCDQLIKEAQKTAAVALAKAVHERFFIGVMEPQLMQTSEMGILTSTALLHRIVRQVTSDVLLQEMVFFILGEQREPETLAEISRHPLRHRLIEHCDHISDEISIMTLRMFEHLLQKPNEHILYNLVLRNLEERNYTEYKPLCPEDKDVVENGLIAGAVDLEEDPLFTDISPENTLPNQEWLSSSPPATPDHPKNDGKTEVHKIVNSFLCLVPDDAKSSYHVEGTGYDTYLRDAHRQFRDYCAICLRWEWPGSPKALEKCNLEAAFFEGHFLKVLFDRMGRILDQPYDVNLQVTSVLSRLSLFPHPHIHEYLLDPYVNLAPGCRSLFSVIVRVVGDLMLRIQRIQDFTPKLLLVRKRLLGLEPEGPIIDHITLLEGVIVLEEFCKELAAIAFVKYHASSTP
Chain of UniProt O00471 (O00471 whole entry, looked up): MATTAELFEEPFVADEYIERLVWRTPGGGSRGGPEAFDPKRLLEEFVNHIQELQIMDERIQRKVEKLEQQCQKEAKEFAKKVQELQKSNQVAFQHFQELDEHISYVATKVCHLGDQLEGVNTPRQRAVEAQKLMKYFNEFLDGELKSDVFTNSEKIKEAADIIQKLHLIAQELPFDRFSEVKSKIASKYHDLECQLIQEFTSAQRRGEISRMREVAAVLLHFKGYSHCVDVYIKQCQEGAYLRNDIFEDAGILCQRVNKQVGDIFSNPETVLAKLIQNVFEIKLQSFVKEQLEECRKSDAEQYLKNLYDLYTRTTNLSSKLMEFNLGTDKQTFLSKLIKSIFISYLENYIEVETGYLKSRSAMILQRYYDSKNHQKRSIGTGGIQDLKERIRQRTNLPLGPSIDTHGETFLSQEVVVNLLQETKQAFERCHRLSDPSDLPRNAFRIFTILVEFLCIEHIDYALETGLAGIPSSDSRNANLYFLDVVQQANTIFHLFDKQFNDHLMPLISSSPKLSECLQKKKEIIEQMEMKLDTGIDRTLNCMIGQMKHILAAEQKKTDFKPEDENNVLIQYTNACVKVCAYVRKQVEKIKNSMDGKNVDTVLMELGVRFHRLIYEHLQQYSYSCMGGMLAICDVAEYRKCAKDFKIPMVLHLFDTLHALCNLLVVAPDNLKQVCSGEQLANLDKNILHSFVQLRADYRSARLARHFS
Chain of UniProt O60888 (O60888 whole entry, looked up): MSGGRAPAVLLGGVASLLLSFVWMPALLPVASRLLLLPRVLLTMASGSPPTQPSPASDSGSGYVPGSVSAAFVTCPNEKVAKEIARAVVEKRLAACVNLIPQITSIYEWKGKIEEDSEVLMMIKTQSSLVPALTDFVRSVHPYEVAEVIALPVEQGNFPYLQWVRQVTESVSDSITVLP
Chain of UniProt Q7Z7A3 (Q7Z7A3 whole entry, looked up): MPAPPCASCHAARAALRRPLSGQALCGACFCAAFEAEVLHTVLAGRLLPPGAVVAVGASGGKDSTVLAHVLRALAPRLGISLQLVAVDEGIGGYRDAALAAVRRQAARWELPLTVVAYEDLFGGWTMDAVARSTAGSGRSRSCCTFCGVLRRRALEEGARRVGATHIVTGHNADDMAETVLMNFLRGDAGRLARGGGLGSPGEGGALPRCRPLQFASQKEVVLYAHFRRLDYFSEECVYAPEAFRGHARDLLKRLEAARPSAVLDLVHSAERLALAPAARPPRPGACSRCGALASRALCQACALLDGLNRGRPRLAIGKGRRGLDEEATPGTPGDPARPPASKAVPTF
Chain of UniProt Q6IAN0 (Q6IAN0 whole entry, looked up): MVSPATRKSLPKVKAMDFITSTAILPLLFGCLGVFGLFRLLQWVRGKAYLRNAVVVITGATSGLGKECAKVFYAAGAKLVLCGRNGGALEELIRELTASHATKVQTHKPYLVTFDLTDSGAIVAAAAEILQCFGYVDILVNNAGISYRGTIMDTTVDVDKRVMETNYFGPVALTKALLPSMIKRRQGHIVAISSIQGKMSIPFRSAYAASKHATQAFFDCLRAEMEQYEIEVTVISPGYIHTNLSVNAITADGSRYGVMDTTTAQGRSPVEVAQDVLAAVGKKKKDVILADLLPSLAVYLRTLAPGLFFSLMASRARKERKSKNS
Chain of UniProt Q9GZT9 (Q9GZT9 whole entry, looked up): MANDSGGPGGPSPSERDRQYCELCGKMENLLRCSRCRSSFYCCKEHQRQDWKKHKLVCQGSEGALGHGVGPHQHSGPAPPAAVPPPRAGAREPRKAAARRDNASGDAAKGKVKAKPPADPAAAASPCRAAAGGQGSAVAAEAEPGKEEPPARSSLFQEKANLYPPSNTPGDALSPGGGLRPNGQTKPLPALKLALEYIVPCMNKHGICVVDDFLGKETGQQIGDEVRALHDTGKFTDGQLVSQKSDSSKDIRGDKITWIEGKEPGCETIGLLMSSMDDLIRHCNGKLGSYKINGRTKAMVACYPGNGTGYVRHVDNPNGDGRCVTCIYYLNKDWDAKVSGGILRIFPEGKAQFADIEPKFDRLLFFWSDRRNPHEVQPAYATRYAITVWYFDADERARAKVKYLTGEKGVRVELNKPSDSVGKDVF
Chain of UniProt P06730 (P06730 whole entry, looked up): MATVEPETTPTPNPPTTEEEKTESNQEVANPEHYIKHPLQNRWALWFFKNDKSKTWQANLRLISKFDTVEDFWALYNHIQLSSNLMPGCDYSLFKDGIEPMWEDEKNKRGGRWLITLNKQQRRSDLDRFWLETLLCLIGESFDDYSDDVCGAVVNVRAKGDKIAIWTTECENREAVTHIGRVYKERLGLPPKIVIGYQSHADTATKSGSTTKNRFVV

| Target | log2 fold change [1] | log2 fold change [2] | log2 fold change [3] | log2 fold change [4] | log2 fold change [5] | log2 fold change [6] | log2 fold change [7] | log2 fold change [8] | log2 fold change [9] | log2 fold change [10] |
| --- | --- | --- | --- | --- | --- | --- | --- | --- | --- | --- |
| DNAJC1 (UniProt Q96KC8) | -0.021 | -0.148 | 0.009 | 0.023 | 0.027 | -0.094 | -0.035 | 0.009 | 0.002 | -0.356 (active) |
| EGLN1 (UniProt Q9GZT9) | 0.01 | -0.029 | -0.064 | -0.035 | 0.029 | -0.036 | 0.044 | 0 | -0.014 | -0.04 |
| CTU1 (UniProt Q7Z7A3) | 0.005 | -0.132 | 0.081 | -0.032 | -0.012 | -0.015 | -0.026 | 0.058 | -0.049 | -0.082 |
| DLD (UniProt P09622) | -0.068 | -0.023 | 0.019 | -0.042 | 0.016 | -0.02 | -0.009 | 0.014 | -0.016 | -0.083 |
| DYRK1A isoform 2 (UniProt Q13627) | 0.008 | -0.181 | 0.045 | -0.107 | -0.025 | -0.102 | -0.051 | 0.042 | 0.014 | -0.059 |
| CTSL (UniProt P07711) | 0.025 | -0.489 (active) | -0.02 | 0.021 | -0.07 | 0.006 | -0.081 | -0.013 | 0.018 | -0.199 |
| EXOC6 (UniProt Q8TAG9) | 0.001 | -0.206 | -0.038 | 0.033 | -0.095 | -0.098 | 0.037 | 0.1 | 0.02 | -0.363 (active) |
| CUX1 isoform 3 (UniProt P39880) | 0.02 | -0.023 | 0.086 | -0.002 | 0.064 | -0.048 | 0.029 | -0.026 | 0.019 | -0.101 |
| F5 (UniProt P12259) | 0.081 | 0.257 | -0.064 | 0.057 | -0.036 | 0.023 | 0.004 | 0.223 | 0.019 | 0.055 |
| EVC2 (UniProt Q86UK5) | 0.022 | -0.061 | -0.244 | -0.209 | -0.162 | 0.071 | 0.02 | -0.052 | 0 | 0.065 |
| DHRS7B (UniProt Q6IAN0) | 0.066 | 0.194 | 0.003 | -0.08 | 0.097 | -0.232 | 0.033 | 0.105 | -0.006 | 0.367 (active) |
| EIF4A1 (UniProt P60842) | -0.055 | -0.058 | 0.03 | -0.015 | 0.007 | -0.206 | -0.008 | 0.047 | 0.025 | -0.11 |
| DIAPH1 (UniProt O60610) | 0.047 | -0.152 | -0.054 | 0.168 | -0.058 | -0.063 | 0.153 | 0.125 | 0.135 | -0.089 |
| DCAF13 (UniProt Q9NV06) | -0.086 | 0.067 | -0.538 (active) | 0.273 | -0.105 | 0.221 | 0.007 | -0.033 | 0.173 | -0.1 |
| DBN1 isoform 3 (UniProt Q16643) | -0.063 | 0.088 | -0.075 | 0.044 | -0.097 | -0.009 | 0.158 | -0.02 | 0.02 | 0.071 |
| DHPS (UniProt P49366) | 0.015 | -0.008 | 0.043 | -0.047 | 0.059 | 0.032 | -0.046 | -0.054 | 0.051 | 0.067 |
| EIF2S3 (UniProt P41091) | -0.071 | -0.014 | -0.219 (active) | 0.053 | -0.037 | 0.077 | -0.031 | 0.014 | 0.038 | -0.088 |
| DCTPP1 (UniProt Q9H773) | -0.025 | 0.142 | 0.179 | -0.177 | 0.072 | -0.004 | 0.024 | -0.064 | -0.002 | 0.203 |
| ERLIN1 (UniProt O75477) | 0.012 | -0.039 | -0.038 | 0.099 | -0.021 | -0.04 | 0.025 | 0.148 | 0.057 | -0.27 (active) |
| FAM83D (UniProt Q9H4H8) | -0.018 | -0.061 | 0.021 | 0.014 | 0.001 | -0.308 (active) | 0.025 | 0.08 | -0.009 | 0.064 |
| DBNL isoform 3 (UniProt Q9UJU6) | 0.041 | -0.116 | 0.073 | -0.016 | 0.037 | -0.094 | 0.048 | -0.015 | 0.054 | -0.048 |
| EDC3 (UniProt Q96F86) | 0.002 | -0.237 | -0.439 (active) | -0.014 | -0.14 | -0.023 | -0.025 | 0.066 | 0.05 | -0.121 |
| EXOC5 (UniProt O00471) | -0.02 | -0.279 (active) | -0.017 | 0.015 | 0.005 | -0.129 | 0.014 | 0.101 | 0.008 | -0.342 (active) |
| FAM160B1 (UniProt Q5W0V3) | 0.015 | -0.119 | 0.06 | -0.003 | 0.117 | -0.217 | 0.003 | 0.049 | -0.018 | -0.125 |
| EEF1AKNMT (UniProt Q8N6R0) | -0.011 | -0.059 | 0.006 | 0.111 | -0.047 | -0.09 | 0.071 | 0.153 | 0.077 | -0.072 |
| ESS2 (UniProt Q96DF8) | -0.081 | -0.079 | 0.016 | 0.031 | -0.069 | 0.004 | -0.029 | -0.044 | 0.02 | -0.053 |
| CUTA isoform 2 (UniProt O60888) | 0.073 | -0.045 | 0.021 | -0.001 | 0.01 | 0.131 | -0.05 | -0.049 | -0.019 | 0.109 |
| DYNC1LI2 (UniProt O43237) | 0.025 | 0.079 | -0.283 | 0.393 | -0.049 | 0.235 | 0.018 | 0.054 | -0.121 | -0.026 |
| EIF4E isoform 2 (UniProt P06730) | 0.198 | 0.165 | 0.4 (active) | -0.099 | 0.143 | -0.006 | 0.003 | -0.02 | -0.045 | 0.159 |
| DUS2 (UniProt Q9NX74) | -0.017 | 0.048 | 0.084 | 0.045 | 0.012 | 0.036 | -0.013 | 0.062 | -0.006 | 0.097 |
